The panel holds about 83,000 compounds, 20% with a hit somewhere; the sample as a whole holds those more often.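 Each cell line was grown in a 96-well plate and treated with one concentration of compound for 48 hours. Values below 10 were considered active.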 Values without a mark were called inactive. Calls of active or inactive are those of the source.

This note sets out measurements from PubChem BioAssay (NCI).

In this assay the test system is NCI/ADR-RES ovarian. Nature of the assay: NCI-60 one-dose screen, 48 h (100 = growth as untreated, 0 = no growth, -100 = all killed). As to conditions: 10 µM unless noted. Here is the method: Growth inhibition of the NCI/ADR-RES human […] tumor cell line is measured as a screen for anti-cancer activity. Cells are grown in 96 well plates and exposed to the test compound for 48 hours. Compounds are tested at a single concentration, which is 10^-5 M for most compounds. The reported endpoint is percent growth (GI% or GIPRCNT), where numbers from 0 - 100% represent growth inhibition, and numbers from -100% - 0 represent cell death. For example, a value of 40 represents 60% growth inhibition. A value of 0 means no net growth occurred over the course of the experiment. A value of -40 indicates 40% of cells at the beginning of the experiment died by the end of the experiment. A value of -100 means all cells are dead at the end of the experiment.
NCI-60 Human Tumor Cell Lines Screen was performed using the standard one-dose NCI protocol, which is described in more detail at https://dtp.cancer.gov/discovery_development/nci-60/default.htm.
Compounds with GIPRCNT values below 10 were considered active. Activity score was based on GIPRCNT using the following formula: […]
Score is 0 for GIPRCNT values of 100 or above, 50 for GIPRCNT values of 0, and 100 for GIPRCNT values of -100.
As to `O=c1c(CNc2ccc(S(=O)(=O)Nc3ncccn3)cc2)coc2ccccc12`, the growth is 104%. The figure for `COc1ccc(/C=C/C(=O)NCCO)cc1` is 104%; for `Cc1cc(N(CCCNc2ccnc3cc(Cl)ccc23)Cc2ccco2)nc(N2CCOCC2)n1` it is 67.4%. Regarding `COc1cc(-c2c(C#N)c(-c3cccs3)nc3c2c(-c2ccccc2)nn3-c2ccccc2)ccc1O`, the growth is 88.9%. `C/C(=N\Nc1ccc2ccccc2n1)c1ccccn1`: the growth was 1.66% (active). The figure for `COc1cc2c(cc1-c1c(C)noc1C)ncc1nc(C3CCC(F)(F)CC3)n([C@@H](C)COC(F)F)c12` is 40.8%. The figure for `O=C(/C=C/c1cccc2ccccc12)Nc1ncc(Cc2ccccc2)s1` is -8.05% (active); for `Cc1cc2nc3c4cc(N)ccc4n(CCN(C)C)c3nc2cc1C` it is 2.88% (active); for `O=S(=O)(NCCNc1cc(-c2cn(-c3ccccc3)nc2-c2cccc(O)c2)ccn1)c1ccc(C(F)(F)F)cc1` it is 43.4%.

As for `COC(=O)C(Cc1ccccc1)n1cc(COc2nc(Cl)nc(Nc3ccc(Cl)cc3)n2)nn1` (stereo not given), the growth is 101%.

Take `Fc1ccc2c(c1)c(-c1nc(-c3c[nH]c4ncccc34)cs1)cn2CCCN1CCCCC1`: the growth is 74.1%. The result for `Cc1cc(N2CCCCC2)nc(N(CCCNc2ccnc3cc(Cl)ccc23)Cc2ccco2)n1` reads 4.38% (active). Consider `CCSc1ncnc2c1ncn2C1OC(CO)C(O)C1O` (stereo not given), for which the growth is 25.4%. The figure for `COc1cc(OC)c2c(c1)c1nc3cc(C)c(C)cc3nc1n2CCN(C)C` is 82%.

`Cc1csc(Nc2nc(-c3ccc(Cl)cc3)nc(C(Cl)(Cl)Cl)n2)n1`: the growth was 91.3%. For the compound `C=C(C)[C@@H]1CC[C@]2(C(=O)N3CCCNCC3)CC[C@]3(C)[C@H](CC[C@@H]4[C@@]5(C)CCC(=O)C(C)(C)[C@@H]5CC[C@]43C)[C@@H]12`, the growth is 91.8%. The figure for `CCN(CC)CCCCCCNc1ccnc2cc(Cl)ccc12` is 104%. The result for `CC(C)(C)c1ccc(OCCCCCCCN2CCNCC2)cc1` reads 71.7%; that for `CC1(C)C(=O)/C(=C\c2cccnc2)C[C@]2(C)[C@H]3CC[C@@H]4[C@@H](C(=O)/C=C/c5ccncc5)CC[C@@]4(C)[C@]3(C)CC[C@@H]12`, -0.549% (active); that for `COC(=O)[C@]12CC[C@@H](C)[C@H](C)[C@@H]1C1=CC[C@@H]3[C@@]4(C)C[C@@H](OC(C)=O)[C@H](O)[C@@](C)(COC(C)=O)[C@@H]4[C@H](O)C[C@@]3(C)[C@]1(C)CC2`, -63.7% (active).

As for `Cc1ccc(S(=O)(=O)Nc2ccc(-c3cc(-c4cccc(F)c4)c(C#N)c(N)n3)cc2)cc1`, the growth is 41%. As for `COc1ccc(OC)c(-c2c(C#N)c(-c3ccco3)nc3c2c(-c2ccccc2)nn3-c2ccccc2)c1`, the growth was 93.8%.

For the compound `O=c1c2sc3ncc(Br)cc3c2ncn1-c1cccc(Cl)c1`, the growth was 80.8%. The result for `Cc1nc([P+](c2ccccc2)(c2ccccc2)c2ccccc2)c(Sc2sc(-c3ccccc3)nc2[P+](c2ccccc2)(c2ccccc2)c2ccccc2)o1` reads 75%; that for `COC(=O)[C@]12CC[C@@H](C(C)=O)[C@@H]1[C@H]1CC[C@@H]3[C@@]4(C)C/C(=C/c5cccnc5)C(=O)C(C)(C)[C@@H]4CC[C@@]3(C)[C@]1(C)CC2`, 52.5%; that for `NC1=C(C/C(N)=N\O)C(c2ccccc2Cl)c2c(ccc3ccccc23)O1` (stereo not given), 57.6%.

As for `O=C1c2ccccc2C(=Cc2ccccc2)c2ccccc21`, the growth is -64.4% (active).

Turning to `COc1ccc2c(c1)c(-c1nc(-c3cn(C)c4ncccc34)cs1)cn2CCN`, the growth was 88.1%.

Regarding `Cc1ccc(Nc2c(C(N)=O)cnc3ccc(S(=O)(=O)Nc4cc(C)on4)cc23)cc1`, the growth was 101%.

Consider `O=C(O)c1cccc2c1-c1ccc(Cl)cc1C2`, for which the growth was 110%. The figure for `CCC(CC)C(=O)OC(C)COc1ccc(C(C)(C)C)cc1` (stereo not given) is 109%; for `CC1(C)NCCC[C@]2(C)[C@H]3CC[C@@H]4[C@H]5[C@H](C(=O)/C=C/c6ccccn6)CC[C@]5(CO)CC[C@@]4(C)[C@]3(C)CC[C@@H]12` it is 76.8%. The figure for `COC(=O)c1cc(=O)nc(N/N=C/c2ccc(C)cc2)s1` is 106%.

Take `CC(=O)NC1=C(C#N)C(c2ccccc2Cl)c2c(ccc3ccccc23)O1` (stereo not given): the growth is 33.8%. The result for `Nc1c2c(nc3ccc(Br)cc13)CC(c1ccccc1)CC2=O` (stereo not given) reads 11%; that for `CN(C)c1ccc(N)c2ccccc12`, 77.2%; that for `CN1CCN(CC#CCn2c3c(c4ccccc42)C[C@]2(C)[C@H]4CC[C@@H]5[C@H]6[C@H]7OC(=O)[C@@]6(CCC7(C)C)CC[C@@]5(C)[C@]4(C)CC[C@H]2C3(C)C)CC1`, 77%. The result for `COc1ccc(/C=C(\C#N)c2cc3ccccc3n2S(C)(=O)=O)cc1` reads 60.1%.

In the case of `Cc1ccc2[nH]cc(-c3nc(-c4cn(C)c5ncccc45)cs3)c2c1`, the growth is 66.7%. The result for `C#CCn1c(C)cc(C)c(C#N)c1=O` reads 106%.
